An excerpt weighted towards active compounds, which were near 3.6% of everything screened.
Rango-impB inh: qHTS Assay for Inhibitors of Rango (Ran-regulated importin-beta cargo) - Importin beta complex formation. Potency, µM (series often up to 92.2 µM), without a hit: at the highest dose inhibition of complex formation. hit rate 0.031% among 340,000. Importin subunit beta-1 (Homo sapiens), Q14974. Rango CFP/YFP FRET sensor + importin beta, 45 min. AID 540263, 2011; calls by dose curve;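 note: potency is the fitted concentration of half-maximal effect; 0% = DMSO wells and 100% = buffer wells lacking importin beta; nearly all actives have a fitted effect of over 15% in size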
Target sequence (Q14974 whole entry, looked up): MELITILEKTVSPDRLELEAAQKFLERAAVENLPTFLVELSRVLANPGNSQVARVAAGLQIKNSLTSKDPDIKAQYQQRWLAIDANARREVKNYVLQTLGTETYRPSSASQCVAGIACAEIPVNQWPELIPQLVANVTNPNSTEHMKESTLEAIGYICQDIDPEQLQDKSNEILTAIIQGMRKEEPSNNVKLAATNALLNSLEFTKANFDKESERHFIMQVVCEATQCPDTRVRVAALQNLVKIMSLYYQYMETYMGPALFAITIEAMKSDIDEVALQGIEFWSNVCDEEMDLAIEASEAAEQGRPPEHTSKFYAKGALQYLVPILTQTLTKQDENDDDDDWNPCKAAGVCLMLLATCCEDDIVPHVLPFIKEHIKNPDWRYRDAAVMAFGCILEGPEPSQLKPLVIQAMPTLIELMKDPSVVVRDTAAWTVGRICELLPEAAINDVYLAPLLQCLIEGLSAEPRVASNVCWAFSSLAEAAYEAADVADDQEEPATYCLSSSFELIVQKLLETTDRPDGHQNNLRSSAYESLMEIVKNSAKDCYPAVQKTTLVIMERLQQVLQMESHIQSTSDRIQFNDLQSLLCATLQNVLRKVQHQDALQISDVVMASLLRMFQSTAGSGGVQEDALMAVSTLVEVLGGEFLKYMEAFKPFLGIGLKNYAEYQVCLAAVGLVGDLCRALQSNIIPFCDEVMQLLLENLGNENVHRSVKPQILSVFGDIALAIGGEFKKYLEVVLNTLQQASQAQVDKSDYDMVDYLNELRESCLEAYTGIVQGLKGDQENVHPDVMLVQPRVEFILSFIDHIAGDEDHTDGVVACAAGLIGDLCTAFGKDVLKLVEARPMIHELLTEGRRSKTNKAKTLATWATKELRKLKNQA
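FRET biosensor Rango (snurportin 1 IBB between N-terminal EYFP and C-terminal Cerulean), 50 nM in PBS/1 mM DTT/0.02% Tween-20/0.1% BSA, preincubated 5 min RT with compound; 0.125 microM importin beta added, 45 min RT, CFP/YFP FRET ratio read.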
PI5P4K alpha inh: qHTS for Inhibitors of phosphatidylinositol 5-phosphate 4-kinase (PI5P4K); AID 652105, 2013; Phosphatidylinositol 5-phosphate 4-kinase type-2 alpha (Homo sapiens), P48426; hit rate 1.2% among 330,000; PI5P4Kalpha enzyme, ADP-Glo luminescence, 60 min; stronger effect = lower value; max response, %; active = max response of -50% or lower; inconclusive = between -30% and -50%; inactive = -30% or higher; note: value at the top dose of about 77 µM; % is set by controls: 0 for no effect and ±100 for the full control effect
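ADP-Glo luminescence end-point read after a 60 min room-temperature kinase reaction of PI5P4Kalpha plus substrate, initiated with ATP at 5 microM final. Buffer: 0.038 M HEPES pH 7.4, EGTA, 0.1% CHAPS, 5% DMSO.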
GCN5L2 inh: qHTS Assay for Inhibitors of GCN5L2 | hit rate 0.21% among 390,000 | Potency, µM (highest dose often 58.9 µM), for inactives: top-dose activity change, negative = inhibition, hits mostly inhibitors | GCN5L2 HAT assay, ThioGlo1 CoA-SH fluorescence | Histone acetyltransferase KAT2A (Homo sapiens), Q92830; note: potency is the fitted concentration of half-maximal effect; % is set by controls: 0 for no effect and ±100 for the full control effect
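GCN5L2 (20nM final) in 50mM HEPES, 0.1mM EDTA pH 7.5, 0.01% Tween-20 was preincubated 15 min at room temperature with compound, then given ThioGlo1 (50uM), H3(1-25) peptide (75uM) and acetyl-CoA (70uM); CoA-thiol fluorescence (Ex340/Em540) was read at 0 and 20 min.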
VDR inhibitor: Inhibitors of the vitamin D receptor (VDR): qHTS; AID 504847, 2011; Potency, µM, for inactives: max response, negative = inhibition, most hits filed as inhibitors; VDR-SRC2-3 peptide fluorescence polarization, 2 h; hit rate 0.93% among 400,000; Vitamin D3 receptor (Homo sapiens), P11473; note: potency is the fitted concentration of half-maximal effect; % is set by controls: 0 for no effect and ±100 for the full control effect
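Fluorescence polarization assay measuring small-molecule disruption of VDR binding to the coregulator peptide SRC2-3. Compounds were pin-transferred (23 nl) into the reagent mix and incubated 2 h at room temperature before reading.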
Rango release inh: qHTS Assay for Inhibitors of RanGTP induced Rango (Ran-regulated importin-beta cargo) - Importin beta complex dissociation. Biochemical FRET Rango-importin beta, RanGTP-induced dissociation. Potency, µM (highest dose often 46.1 µM), for the others: top-dose activity change, negative = inhibition. hit rate 0.071% among 340,000. AID 540253, 2011; calls by dose curve; note: potency is the fitted concentration of half-maximal effect; % of control where 0% means no effect; nearly all actives have a fitted effect of over 45% in size
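Rango (0.1 uM)–importin beta (0.25 uM) complex; RanGTP-RCC1 trigger; 45 min RT; CFP/YFP FRET read.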
PLK1 PBD block: qHTS for Inhibitors of PLK1-PDB (polo-like kinase 1 - polo-box domain): Primary Screen; Serine/threonine-protein kinase PLK1 (Homo sapiens), P53350; Plk1 PBD binding of FITC phosphopeptide, fluorescence polarization; Potency, µM, inactives show max response, negative = inhibition, usual class: inhibitors; hit rate 2.8% among 360,000; note: potency is the fitted concentration of half-maximal effect; series mostly up to about 57 µM; % is set by controls: 0 for no effect and ±100 for the full control effect; nearly all actives have a fitted effect of over 65% in size
An asterisk follows results filed as active; u = inconclusive; x = not tested or not shown; [ ] = remark or other dose. Unless noted, calls come from the whole dose curve; as a rule, active = well fitted curve in the direction sought with a large enough effect; inconclusive = small, poorly fitted or top-dose-only effect, or another doubt; inactive = no such curve, though single readings can be large; an effect the other way counts as inactive or inconclusive.

SMILES	Rango-impB inh	PI5P4K alpha inh	GCN5L2 inh	VDR inhibitor	Rango release inh	PLK1 PBD block
COc1ccc(NC(=O)c2cc(C(C)=O)n3ccccc23)cc1	x	x	-1%	12%	x	x
Cc1ccc(Cc2nc3ccccc3nc2SCC(=O)Nc2ccc3c(c2)OCO3)cc1	x	x	-2%	12%	x	x
CCOc1cc(-c2sc(Nc3ccccc3)n[n+]2-c2ccc(F)cc2)ccc1OC	-4%	-2	0%	1%	2%	24µM*
CC1=CC(=O)C(C(C)C)=C/C1=N/OC(=O)c1cccc([N+](=O)[O-])c1	6%	x	-5%	-6%	24%	3.8µM*
CC(SC(=S)N1CCOCC1)C(=O)O (stereo not drawn)	0%	0	-1%	13%	3%	-10%
C#C[C@]1(O)CC[C@H]2[C@H]3CCC4=Cc5oncc5C[C@]4(C)[C@@H]3CC[C@]21C	x	x	8%[0.501 µM]	2%	x	x
Cc1cc(C)c(OCC(O)CNC(C)(C)C)c(C)c1 (stereo not drawn)	2%	0	-3%	-23%	-9%	24µM*
CCOC(=O)c1c(C)[nH]c(C(=O)/C(C#N)=C/c2ccc(OC(F)F)c(OC)c2)c1C	u	-19	-5%	u	-7%	4.7µM*
CC(C)(C)OC(=O)CN1C(=O)NC(Cc2c[nH]c3ccccc23)C1=O (stereo not drawn)	0%	1	-3%	15%	0%	2%
CC1=C(C(=O)Nc2ccccc2)C(c2ccc(C(=O)O)cc2)n2nc(SCC(=O)c3ccc(C)cc3)nc2N1 (stereo not drawn)	x	x	-4%	19%	x	x
Clc1ccc(C2=NNC(=NCc3ccc4c(c3)OCO4)SC2)cc1	-3%	-15	3%	u	36%	17µM*
COc1ccc(NC(=O)CC2C(=O)N(c3ccccc3)C(=O)N2CCc2sccc2C)cc1 (stereo not drawn)	x	x	0%	u	x	x
CCOC(=O)c1sc2ccccc2c1S(=O)(=O)N1CCN(c2cccc(C)c2)C(C)C1 (stereo not drawn)	x	x	19%	3%	x	x
Oc1ccccc1/C=N/n1c(COc2ccccc2)n[nH]c1=S	u	-10	-17%	-2%	-8%	u
CC(=O)N(c1ccc2ccccc2c1)C1SC(=O)N(c2cccc(C)c2)C1=O (stereo not drawn)	x	x	x	-12%	x	x
Cc1ccc2nc(N3C(=O)C(O)=C(C(=O)c4ccco4)C3c3ccc(O)cc3)sc2c1 (stereo not drawn)	x	x	-20%	x	x	x
COc1cccc(NC2=CC(=O)CC(C)(C)C2)c1	u	x	-1%	19%	-1%	-8%
COc1ccccc1N1CCN(Cc2cc(=O)c(OCC(=O)NC(C)C)co2)CC1	-1%	2	-31%	u	3%	9.5µM*
O=C(c1ccco1)N(CCC(c1ccccc1)c1ccco1)Cc1ccco1 (stereo not drawn)	u	-66*	u	u	-3%	u
C=C(Cl)COc1ccc2c(CC)cc(=O)oc2c1	4%	x	-25%	-20%	17%	-9%
Cn1c(N)cc(=O)[nH]c1=S	1%	9	x	-3%	-12%	6%
CCOC(=O)c1c(C)[nH]c(C)c1S(=O)(=O)N1CCCC(C(=O)N2CCN(c3ccc(Cl)cc3)CC2)C1 (stereo not drawn)	x	x	-7%	12%	x	x
O=[N+]([O-])c1cc(CN2CCOCC2)c2cccnc2c1O	-2%	-73*	u	-11%	-1%	u
COc1cc(/C=C2/C(=O)NN(c3ccc(Cl)cc3)C2=O)cc(OC)c1O	-5%	-3	1%	u	-16%	11%
CCOC(=O)Cc1csc(NC(=O)CSc2nnc(C3CC3)n2C)n1	0%	-3	-2%	-10%	4%	1%
SMILES	Rango-impB inh	PI5P4K alpha inh	GCN5L2 inh	VDR inhibitor	Rango release inh	PLK1 PBD block
Cc1ccc(C(=O)Nc2cccc([N+](=O)[O-])c2)cc1S(=O)(=O)Nc1ccc(NC(=O)c2ccccc2)cc1	6%	-13	-7%	17%	-5%	4%
Cc1cccc(C(=O)N2[C@@H](C(C)C)COc3cc(Br)ccc3S2(=O)=O)c1	-1%	-17	x	u	6%	21µM*
CCc1cccc(NCc2ccccc2-c2nnc(-c3ccccc3Cl)o2)c1	x	x	-13%	-11%	x	x
Cc1cc(=O)n(Cc2ccccc2)c2ccccc12	2%	2	20%	-10%	33%	21µM*
O=C(O)c1cc(O)c2c(c1)C(=O)c1cc(O)cc(O)c1C2=O	2%	-86*	-18%	-15%	2%	u
COc1cc(OC)c(NC(=O)N2CCc3c([nH]c4ccccc34)C2c2ccccc2F)cc1Cl (stereo not drawn)	x	x	-14%	6%	x	x
Nc1nc(SCC(=O)N2N=C3/C(=C/c4ccco4)CCCC3C2c2ccco2)n[nH]1 (stereo not drawn)	0%	-52*	-11%	3%	-2%	-9%
COc1ccc(CCCC(=O)Nc2ccc(F)cc2)cc1	-1%	-8	2%	-19%	11%	21µM*
Cc1ccc(S(=O)(=O)N(C)Cc2nc(-c3ccccc3)oc2C)cc1	x	x	-16%	6%	x	x
CN(C)Cc1cc(C(C)(C)C)c(O)c(C(C)(C)C)c1	-7%	-11	-7%	-1%	2%	11µM*
O=C(N/N=C/c1ccoc1)c1cc(O)cc(O)c1	-1%	-71*	u	0%	7%	u
CCOC1=NN(c2ncc(C(F)(F)F)cc2Cl)C(=O)C1	u	-3	-6%	-15%	-8%	24µM*
CCC1(c2ccc(Cl)cc2)NC(=S)N(c2ccc(C)cc2)N1 (stereo not drawn)	3%	-10	-19%	79µM*	1%	-11%
O=C(OCC(=O)N1CCCC1=O)c1cc2ccccc2o1	3%	-30	-4%	-11%	-2%	21µM*
COc1ccc(CNCc2c(C(=O)O)c(C)n(Cc3ccccc3C)c2C)cc1OC	x	x	1%	11%	x	x
COc1ccc(-c2cc(C(F)(F)F)c(C#N)c(SCC(=O)Nc3ccc(F)cc3)n2)cc1	x	x	3%	-15%	x	x
OCCN(CCO)c1nc(N2CCCCC2)c2nc(N(CCO)CCO)nc(N3CCCCC3)c2n1	u	-4	25µM*	-20%	u	12µM*
Cc1ccc(CN2CCC(NC(=O)c3ccccc3)CC2)cc1	3%	-6	-8%	-11%	-5%	30µM*
CN(Cc1ccccc1)C(=O)C1CCN(S(=O)(=O)c2cccc3nsnc23)CC1	5%	2	1%	u	24%	3.4µM*

From PubChem BioAssay
